Measured values taken from PubChem BioAssay.
“And” between values parts separate entries of the source, which are not always exact repeats. Equal entries are not always repeated. Where a SMILES comes first, the peptide text is derived from it. The star is where a group is joined. Boc = CC(C)(C)OC(=O)*; OBn = c1ccc(CO*)cc1

Tests used:
[1] = system: Botulinum neurotoxin type F light chain protease (Clostridium botulinum); assay: Clostridium botulinum type F light chain protease inhibitors, microsphere substrate cleavage, validation (AID 588459); details: multiplex microsphere protease substrate cleavage assay, flow cytometry; at 10 µM; hits give high values
[2] = molecular target: Botulinum neurotoxin type A (Clostridium botulinum) (UniProt P0DPI0); assay: BoNT/A light chain protease inhibitors, biochemical, multiplex microsphere flow cytometry, validation set (AID 588460); details: at 10 µM, hits give high values
Sequence of Botulinum neurotoxin type A (Clostridium botulinum) (P0DPI0 whole entry, looked up): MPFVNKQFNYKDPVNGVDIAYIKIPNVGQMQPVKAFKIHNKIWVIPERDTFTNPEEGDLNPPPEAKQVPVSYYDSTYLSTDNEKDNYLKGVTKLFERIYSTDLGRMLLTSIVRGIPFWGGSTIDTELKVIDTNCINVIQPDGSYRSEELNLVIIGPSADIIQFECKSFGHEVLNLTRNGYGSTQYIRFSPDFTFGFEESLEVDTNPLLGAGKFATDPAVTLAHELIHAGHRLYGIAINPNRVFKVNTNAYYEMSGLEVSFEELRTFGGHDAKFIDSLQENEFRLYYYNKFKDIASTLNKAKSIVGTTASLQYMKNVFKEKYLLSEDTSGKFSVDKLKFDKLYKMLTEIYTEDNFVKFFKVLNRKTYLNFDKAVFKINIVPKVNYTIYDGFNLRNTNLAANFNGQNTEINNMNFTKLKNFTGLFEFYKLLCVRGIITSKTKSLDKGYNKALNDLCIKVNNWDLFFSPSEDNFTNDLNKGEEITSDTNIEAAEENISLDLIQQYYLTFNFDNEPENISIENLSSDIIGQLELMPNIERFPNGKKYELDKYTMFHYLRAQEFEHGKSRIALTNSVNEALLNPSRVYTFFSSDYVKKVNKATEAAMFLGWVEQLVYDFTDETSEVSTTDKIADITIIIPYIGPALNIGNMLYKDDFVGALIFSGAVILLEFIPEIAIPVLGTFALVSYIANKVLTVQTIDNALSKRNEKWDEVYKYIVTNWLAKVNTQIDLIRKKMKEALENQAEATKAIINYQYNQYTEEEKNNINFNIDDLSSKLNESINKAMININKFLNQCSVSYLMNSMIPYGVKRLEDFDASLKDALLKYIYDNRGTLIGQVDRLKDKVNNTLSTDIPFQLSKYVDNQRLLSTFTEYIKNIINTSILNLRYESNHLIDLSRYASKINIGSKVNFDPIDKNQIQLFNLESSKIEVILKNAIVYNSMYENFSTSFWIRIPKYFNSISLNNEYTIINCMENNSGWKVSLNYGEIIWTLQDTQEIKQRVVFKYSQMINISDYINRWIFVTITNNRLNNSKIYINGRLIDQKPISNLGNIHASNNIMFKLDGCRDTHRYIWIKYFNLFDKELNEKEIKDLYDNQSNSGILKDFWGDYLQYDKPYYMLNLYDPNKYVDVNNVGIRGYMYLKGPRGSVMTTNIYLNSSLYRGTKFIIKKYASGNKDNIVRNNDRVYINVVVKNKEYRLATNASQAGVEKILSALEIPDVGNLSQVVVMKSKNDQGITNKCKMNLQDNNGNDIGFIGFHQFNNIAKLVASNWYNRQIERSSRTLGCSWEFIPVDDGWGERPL

[3] = molecular target: Lethal factor (Bacillus anthracis) (UniProt P15917); assay: Bacillus anthracis lethal factor inhibition, microsphere flow cytometry protease assay, validation at 10 µM (AID 588461); details: multiplex microsphere protease cleavage assay, hits give high values
Sequence of Lethal factor (Bacillus anthracis) (P15917 whole entry, looked up): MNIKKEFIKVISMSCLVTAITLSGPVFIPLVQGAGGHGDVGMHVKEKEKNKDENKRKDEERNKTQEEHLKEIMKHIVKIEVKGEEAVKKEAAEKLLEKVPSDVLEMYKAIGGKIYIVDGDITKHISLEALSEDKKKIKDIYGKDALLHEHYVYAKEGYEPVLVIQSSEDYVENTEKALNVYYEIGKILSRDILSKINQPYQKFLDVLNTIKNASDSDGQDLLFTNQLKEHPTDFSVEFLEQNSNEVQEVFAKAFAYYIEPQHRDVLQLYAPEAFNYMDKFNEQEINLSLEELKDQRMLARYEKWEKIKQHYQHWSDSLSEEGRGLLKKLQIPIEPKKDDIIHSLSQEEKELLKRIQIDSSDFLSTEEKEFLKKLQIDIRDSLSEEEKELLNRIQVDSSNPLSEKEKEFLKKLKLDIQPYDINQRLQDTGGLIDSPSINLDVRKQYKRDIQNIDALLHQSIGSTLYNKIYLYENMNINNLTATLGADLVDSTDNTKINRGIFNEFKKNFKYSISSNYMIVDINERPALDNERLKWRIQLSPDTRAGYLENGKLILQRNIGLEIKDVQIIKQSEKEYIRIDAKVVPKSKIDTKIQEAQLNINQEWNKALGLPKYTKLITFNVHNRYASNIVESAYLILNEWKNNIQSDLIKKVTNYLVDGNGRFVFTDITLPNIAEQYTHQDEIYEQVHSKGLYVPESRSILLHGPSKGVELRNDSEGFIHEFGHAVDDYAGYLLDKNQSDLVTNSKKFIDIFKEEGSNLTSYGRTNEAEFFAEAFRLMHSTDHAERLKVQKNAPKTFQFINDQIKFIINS

Measured: inhibition

CC(=O)Oc1ccc(C(=O)O)cc1OC(C)=O
inactive: [1] -0.7% | [2] 0.4% | [3] 2.4%

O=C(NCCc1ccccc1)C1CCN(C2CCN(Cc3ccco3)CC2)CC1
inactive: [1] -0.8% | [2] -0.7% | [3] -9.8%

CC(C)C12CN3CC(C(C)C)(CN(C1)C3c1ccccc1)C2O (stereo unspecified)
inactive: [1] 1.7% | [2] 1.2% | [3] 7%

Cc1nc(C(=O)Nc2ccccc2Cl)cc2c1[nH]c1ccccc12
inactive: [1] -0.3% | [2] -0.9% | [3] -4.5%

COc1ccc2cc(C(=O)Nc3ccc(S(N)(=O)=O)cc3)sc(=O)c2c1OC
inactive: [1] 4.2% | [2] 0.6% | [3] 1.5%

Cc1c(NC(=O)c2cccs2)cccc1[N+](=O)[O-]
inactive: [1] 4.2% | [2] 1.3% | [3] 5.7%

Nc1ccc(S(=O)(=O)c2ccc(N)cc2)cc1
inactive: [1] -2.8% | [2] -2.5% | [3] 4.9%

O=c1cc(-c2ccc3c(c2)OCCO3)oc2ccc(Cl)cc12
inactive: [1] 0.8% | [2] -0.6% | [3] 0.9%

OCCC1CN(Cc2ccccc2-c2ccco2)CCN1C1CCCC1 (stereo unspecified)
inactive: [1] 4.4% | [2] 0.5% | [3] 5.3%

C#C[C@]1(O)CC[C@H]2[C@@H]3CCc4cc(OC)ccc4[C@H]3CC[C@@]21C
inactive: [1] 0.9% | [2] 0.4% | [3] -5.2%

Nc1ccc(S(=O)(=O)NC(=O)c2ccccc2)cc1
inactive: [1] 1.2% | [2] 1.3% | [3] -2.7%

O=C(O)c1cnccn1
inactive: [1] -5.5% | [2] -1.6% | [3] -1.5%

NCCc1cnc[nH]1
inactive: [1] 0.7% and 3.1% | [2] -1.5% | [3] 3.7%

CC(=O)Nc1nc(CCC(C)C)cc2c1c(=O)oc1ccccc12
inactive: [1] 1.3% | [2] -0.1% | [3] -9.4%

CC(C)(C)n1c(=O)[nH]c2c(c1=O)CCC2
inactive: [1] 1.8% | [2] -0.4% | [3] -3.9%

CC(=O)Oc1c2occc2cc2ccc(=O)oc12
inactive: [1] -2.4% | [2] -1% | [3] -7.3%

C[C@]12CCC3C(CC=C4C[C@@H](O)CC[C@@]43C)C1CCC2[C@]1(C)CCC(=O)O1 (stereo partly specified)
inactive: [1] 0.6% | [2] -0.3% | [3] -5.1%

C[C@@H]1CCC[C@H](C)N1NC(=O)c1ccc(Cl)c(S(N)(=O)=O)c1
inactive: [1] 1.2% | [2] -1.2% | [3] -0.8%

O=C(NCCN1CCCCC1)c1c(O)c2ccccc2[nH]c1=O
inactive: [1] 3.5% | [2] 0.4% | [3] -3.9%

O=C(CN1C(=O)c2ccccc2S1(=O)=O)Nc1ccccc1
inactive: [1] 2.3% | [2] 0.2% | [3] -4.6%

O=C(O)CP(=O)(O)O
inactive: [1] 1.3% | [2] 0.3% | [3] -2.7%

CC(=O)N(CCC(Cc1ccccc1)c1ccco1)Cc1ccco1 (stereo unspecified)
inactive: [1] 1.4% | [2] 1.7% | [3] 0.3%

C[C@H]1O[C@@H](O[C@H]2[C@@H](O)C[C@H](O[C@H]3[C@@H](O)C[C@H](O[C@H]4CC[C@@]5(C)[C@H](CC[C@@H]6[C@@H]5C[C@@H](O)[C@]5(C)[C@@H](C7=CC(=O)OC7)CC[C@]65O)C4)O[C@@H]3C)O[C@@H]2C)C[C@H](O)[C@@H]1O
inactive: [1] 2.7% | [2] -0.7% | [3] -2.8%

CCOC(=O)c1ccc(NC(=S)NCCc2ccccc2F)cc1
inactive: [1] 4.9% | [2] 2.4% | [3] -2.3%

COc1ccc(CCn2c(C)cc3c(c2=O)C(c2ccncc2)C(C#N)=C(N)O3)cc1OC (stereo unspecified)
inactive: [1] -1.2% | [2] -0.6% | [3] -6.7%

CC(=O)[C@@]1(O)CC[C@H]2[C@@H]3CCC4=CC(=O)CC[C@]4(C)[C@H]3[C@@H](O)C[C@@]21C
inactive: [1] 2.3% | [2] -1.1% | [3] 1.8%

NC(=O)c1cccnc1
inactive: [1] 1.8% | [2] -0.2% | [3] 3%

O=C(Nc1ccc(F)c([N+](=O)[O-])c1)c1ccc2c(c1)OCCO2
inactive: [1] -3.7% | [2] -2.7% | [3] -7.5%

COc1ccc(NC(=S)N2CCN(CCN3C(=O)c4cccc5cccc(c45)C3=O)CC2)cc1
inactive: [1] 2.5% | [2] 1.6% | [3] -3.3%

O=C(NCc1ccc(N2CCCC2=O)cc1)c1ccc(F)cc1
inactive: [1] 5.2% | [2] -0.6% | [3] -3.8%

Cn1c(=O)[nH]c2nnc(-c3ccc(Cl)c(Cl)c3)nc2c1=O
inactive: [1] -0.1% | [2] 0.4% | [3] -4.1%

O[C@@H](CNC[C@H](O)c1ccccc1)c1ccccc1
inactive: [1] 3.9% | [2] 1.5% | [3] 4.2%

CC(=O)C1=C(Nc2ccc(C)cc2)CC(C)(O)C(C(C)=O)C1c1ccco1 (stereo unspecified)
inactive: [1] 1% | [2] 0% | [3] -2.3%

CC(CCc1ccccc1)NC(=O)/C=C/c1ccccc1 (stereo unspecified)
inactive: [1] 4.2% | [2] 0.4% | [3] 1.8%

COc1ccc(OC)c(S(=O)(=O)N2CCCc3ccccc32)c1
inactive: [1] -4.6% | [2] -0.4% | [3] -0.9%

COc1ccc(-c2[nH]ncc2C=O)cc1OC
inactive: [1] -3.5% | [2] -0.8% | [3] -2.5%

O=c1c2[nH]c3ccccc3c2ncn1CCC1=CCCCC1
inactive: [1] 4.3% | [2] 0.9% | [3] -3.1%

C=CCNc1nc2c(c(=O)n(C)c(=O)n2C)n1CC(=C)C
inactive: [1] 3.1% | [2] 0.5% | [3] -0.3%

Cc1nc(N)nc2c1CCCC2
inactive: [1] 2.4% | [2] 1.2% | [3] 4.9%

CC(=O)O[C@]1(C(C)=O)CC[C@H]2[C@@H]3C=C(C)C4=CC(=O)CC[C@]4(C)[C@H]3CC[C@@]21C
inactive: [1] 2% | [2] 1.2% | [3] -4.2%

O=c1[nH]cnc2c1ncn2[C@@H]1O[C@H](CO)[C@@H](O)[C@H]1O
inactive: [1] 1.2% | [2] 0.1% | [3] -8%

O=C(COc1ccccc1)Nc1ccc2c(c1)C(=O)N(CC1CCCO1)C2=O (stereo unspecified)
inactive: [1] -0.5% | [2] -0.9% | [3] 4.5%

C1COC(NC(C2CC2)C2CC2)=N1
inactive: [1] 3% | [2] -0.1% | [3] -5%

CC12CCC(C(=O)N3CCCCC3)([C@H](Br)C1=O)C2(C)C (stereo partly specified)
inactive: [1] -3.4% | [2] -1.3% | [3] 0.1%

CCOc1ccc(C(=O)N2CCCC2C(=O)O)cc1 (stereo unspecified)
inactive: [1] -1.3% | [2] 0.5% | [3] 1.5%

COc1cccc(OCc2cc(C3Nc4ccccc4C(=O)N3Cc3ccco3)ccc2OC)c1 (stereo unspecified)
inactive: [1] -1% | [2] 0.9% | [3] -2.1%

COc1ccccc1C1C(C#N)=C(N)Oc2c1oc(CO)cc2=O (stereo unspecified)
inactive: [1] 1.9% | [2] -1% | [3] -5.1%

COc1cc(CNCCc2ccccc2F)ccc1OCC(=O)N1CCCCC1
inactive: [1] 5.4% | [2] -0.1% | [3] 1%

CC[N+](C)(C)c1cccc(O)c1
inactive: [1] 1.7% | [2] -0.2% | [3] 0.7%

COc1ccc(NC(=O)CC(c2ccccc2)c2ccco2)cc1 (stereo unspecified)
inactive: [1] 2.3% | [2] 0.9% | [3] 9.1%

Cc1ccc(-c2nnc(-c3ccc4c(c3)OCO4)o2)cc1
inactive: [1] -1% | [2] -0.1% | [3] -8%

COc1ccc(C2CC(c3ccc([N+](=O)[O-])cc3)=NN2C(=O)c2ccccc2)cc1OC (stereo unspecified)
inactive: [1] 10.2% | [2] 7.9% | [3] 2.3%

CC(=O)N1CCn2c3c(c4cc(C)ccc42)CCCC31 (stereo unspecified)
inactive: [1] 3.1% | [2] -0.3% | [3] -2.3%

O=C(CCCCC(=O)NC1CCCC1)NC1CCCC1
inactive: [1] 1.5% | [2] 0.2% | [3] -3.4%

O=C(OCC1CCCN2CCCCC12)c1ccc2c(c1)OCO2 (stereo unspecified)
inactive: [1] -1.9% | [2] -1.6% | [3] -6.7%

COc1ccc(-c2cc(=Nc3ccc(C)cc3)c3ccccc3o2)cc1
inactive: [1] -2.2% | [2] -0.6% | [3] 2.9%

O=C(/C=C/c1ccc(Cl)cc1)NCCc1ccccc1
inactive: [1] -4% | [2] 0.4% | [3] 2.3%

CSCCC(NC(=O)/C(=C/c1ccc2c(c1)OCO2)NC(=O)c1cccc([N+](=O)[O-])c1)C(=O)O (stereo unspecified)
inactive: [1] -1.7% | [2] 0.6% | [3] -9.5%

Clc1ccc2c(c1)C(N1CCNCC1)=Nc1ccccc1O2
inactive: [1] 3.1% | [2] 2.2% | [3] -6.2%

CC(C)CC(NC(=O)C(NC(=O)OC(C)(C)C)C(C)C)C(=O)NC(CCC(=O)OCc1ccccc1)C(N)=O (stereo not drawn) (Boc-Val-Leu-Glu(OBn)-NH2; configuration not given here)
inactive: [1] 2.1% | [2] -1.3% | [3] -0.4%

COC(=O)c1ccc(COc2ccc3c(C)c(C)c(=O)oc3c2C)o1
inactive: [1] 1.9% | [2] -0.8% | [3] 0.2%

COc1ccc(NC(=S)NCCc2c[nH]c3ccccc23)cc1
inactive: [1] -0.4% | [2] -0.9% | [3] 0.4%
